Data on one compound can be found in PubChem BioAssay (EPA / NIEHS).

Read-out in experiment [1]: sulfotransferase 2A1 (SULT2A1), SULT2A1 (gene 6822)
Description: LTEA_HepaRG_SULT2A1: Life Technologies and Expression Analysis (LTEA) Assay for sulfotransferase 2A1 (SULT2A1) using HepaRG (AID 2283531). Conditions: mRNA level, 48 h; actives raise or lower the signal. The gist of the method:
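HepaRG human liver cells, 48 h exposure in serum-free induction medium to 8 half-log concentrations topping at 100 µM (0.5% DMSO), duplicate wells. SULT2A1 mRNA measured by TaqMan qRT-PCR, normalized to ACTB/GAPDH/POLR2A; bidirectional fit against DMSO.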

Read-out in experiment [2]: Transforming Growth Factor (TGFA), TGFA (gene 7039)
Nature of the experiment: LTEA_HepaRG_TGFA: Life Technologies and Expression Analysis (LTEA) Assay for Transforming Growth Factor (TGFA) using HepaRG (AID 2283532). The following applies: mRNA level, 48 h; actives raise or lower the signal. The gist of the method: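 TGFA transcript quantified by qRT-PCR (Fluidigm arrays) against three housekeeping genes, after 48 hours chemical treatment of HepaRG cells. Top concentration 100 uM with half-log dilutions, 8 points, duplicates, 0.5% DMSO.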

Read-out in experiment [3]: Transforming Growth Factor (TGFB1), TGFB1 (gene 7040)
Nature of the experiment: LTEA_HepaRG_TGFB1: Life Technologies and Expression Analysis (LTEA) Assay for Transforming Growth Factor (TGFB1) Transporter using HepaRG (AID 2283533). Conditions: mRNA level, 48 h; actives raise or lower the signal. Summed up: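 Differentiated HepaRG cells exposed 48 hr in serum-free induction medium to eight half-log concentrations up to 100 uM (0.5% DMSO), duplicate; TGFB1 mRNA by TaqMan qRT-PCR normalised to ACTB, GAPDH, POLR2A; bidirectional fit against DMSO.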

Read-out in the next experiment: TIMP1, TIMP1 (gene 7076)
Nature of the experiment: LTEA_HepaRG_TIMP1: Life Technologies and Expression Analysis (LTEA) Assay for TIMP1 using HepaRG (AID 2283534). The following applies: mRNA level, 48 h; actives raise or lower the signal. Summed up: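 Differentiated HepaRG cells exposed 48 h in serum-free induction medium, duplicates, eight half-log concentrations from 100 uM in 0.5% DMSO. TIMP1 mRNA by qRT-PCR normalized to ACTB, GAPDH, POLR2A; bidirectional fitting against DMSO.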

Read-out in experiment [4]: Tumor necrosis factor receptor 1 (TNFRSF1A), TNFRSF1A (gene 7132)
Nature of the experiment: LTEA_HepaRG_TNFRSF1A: Life Technologies and Expression Analysis (LTEA) Assay for Tumor necrosis factor receptor 1 (TNFRSF1A) using HepaRG (AID 2283535). The following applies: mRNA level, 48 h; actives raise or lower the signal. Summed up: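 Differentiated HepaRG cells in serum-free induction medium, exposed 48 h in duplicate to 8 half-log concentrations up to 100 uM in 0.5% DMSO. TNFRSF1A mRNA by Fluidigm TaqMan qRT-PCR, normalized to ACTB, GAPDH, POLR2A; bidirectional fit.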

Read-out in experiment [5]: Thyroid Hormone Responsive (THRSP), THRSP (gene 7069)
Nature of the experiment: LTEA_HepaRG_THRSP: Life Technologies and Expression Analysis (LTEA) Assay for Thyroid Hormone Responsive (THRSP) using HepaRG (AID 2283536). Conditions: mRNA level, 48 h; actives raise or lower the signal. The gist of the method: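 THRSP transcript quantified by Fluidigm qRT-PCR against three housekeeping genes after 48 h chemical exposure of HepaRG cells in serum-free induction medium; eight-point half-log series, top 100 uM, 0.5% DMSO vehicle, duplicate wells.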

Read-out in experiment [6]: Cellular tumor antigen p53 (Homo sapiens) (UniProt P04637)
Description: LTEA_HepaRG_TP53: Life Technologies and Expression Analysis (LTEA) Assay for Tumor Protein P53 (TP53) using HepaRG (AID 2283537). Conditions: mRNA level, 48 h; actives raise or lower the signal. Summed up: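 HepaRG, 48 h exposure, top 100 uM, half-log 8-point, 0.5% DMSO vehicle, duplicates. Read: TP53 mRNA by TaqMan qRT-PCR, normalised to ACTB/GAPDH/POLR2A; bidirectional fit vs DMSO.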

Read-out in experiment [7]: UDP glucuronosyltransferase (UGT1A1), UGT1A1 (gene 54658)
Description: LTEA_HepaRG_UGT1A1: Life Technologies and Expression Analysis (LTEA) Assay for UDP glucuronosyltransferase (UGT1A1) using HepaRG (AID 2283538). The following applies: mRNA level, 48 h; actives raise or lower the signal. Summed up:
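HepaRG, 48 h chemical exposure (top 100 uM, half-log 8-pt, 0.5% DMSO vehicle), duplicate wells; qRT-PCR (TaqMan, Fluidigm array) for UGT1A1 mRNA, housekeeping-normalized; bidirectional curve fit vs DMSO baseline.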

Read-out in experiment [8]: UDP glucuronosyltransferase (UGT1A6), UGT1A6 (gene 54578)
Nature of the experiment: LTEA_HepaRG_UGT1A6: Life Technologies and Expression Analysis (LTEA) Assay for UDP glucuronosyltransferase (UGT1A6) using HepaRG (AID 2283539). The following applies: mRNA level, 48 h; actives raise or lower the signal. Summed up:
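Differentiated HepaRG cells, ~100,000/well, were exposed for 48 h in serum-free induction medium with 0.5% DMSO to 8-point half-log series topping at 100 uM, in duplicate. mRNA measured by Fluidigm TaqMan qRT-PCR, normalized to ACTB, GAPDH and POLR2A.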

Read-out in experiment [9]: X-box binding protein 1 (XBP1), XBP1 (gene 7494)
Description: LTEA_HepaRG_XBP1: Life Technologies and Expression Analysis (LTEA) Assay for X-box binding protein 1 (XBP1) using HepaRG (AID 2283540). Conditions: mRNA level, 48 h; actives raise or lower the signal. The gist of the method:
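Differentiated human HepaRG cells in serum-free induction medium exposed 48 h in duplicate to eight half-log concentrations up to 100 uM in 0.5% DMSO. XBP1 mRNA measured by Fluidigm TaqMan qRT-PCR, normalized to ACTB, GAPDH, POLR2A; bidirectional fitting against DMSO.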

Experiment [10] is described as follows: LTEA_HepaRG_LDH_cytotoxicity: Cytotoxicity Assessment in the Life Technologies and Expression Analysis (LTEA) Assay (AID 2283563; active means hit-call score of the fitted dose curve at least 0.9, where 1 is the maximum). The gist of the method: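 Differentiated HepaRG cells in serum-free induction medium, exposed 48 h in duplicate to 8 half-log concentrations up to 100 uM in 0.5% DMSO. Cytotoxicity from LDH measured in spent medium, fit relative to DMSO.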

A short description of experiment [11]: TOX21_p53_BLA_p2_viability: Viability Assessment in the Tox21 HCT-116 p53 Agonism Beta-lactamase Assay, Phase 2 (AID 2283591; active means hit-call score of the fitted dose curve at least 0.9, where 1 is the maximum;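 further: actives lower the ATP signal meaning cytotoxicity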). The gist of the method: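 Cytotoxicity readout: CellTiter-Glo ATP luminescence, 30 min at room temperature, after the beta-lactamase read. Cells were HCT116 exposed 16 h at 37C to compounds pin-transferred at 217-fold dilution from DMSO stocks.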

Experiment [12] concerns the target Cellular tumor antigen p53 (Homo sapiens) (UniProt P04637). Nature of the experiment: TOX21_p53_BLA_p2_ratio: Tox21 HCT-116 p53 Agonism Beta-lactamase Assay, Ratio, Phase 2 (AID 2283592; active means hit-call score of the fitted dose curve at least 0.9, where 1 is the maximum). Summed up: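 First, HCT116 reporter cells settle for 5 h at 37C. Next, DMSO compound solutions are pinned in (217-fold dilution) and left 16 h. Finally, CCF4-AM substrate is loaded 2 h at room temperature and the 460/530 nm ratio read.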

Experiment [13] is described as follows: TOX21_p53_BLA_p3_viability: Viability Assessment in the Tox21 HCT-116 p53 Agonism Beta-lactamase Assay, Phase 3 (AID 2283593; active means hit-call score of the fitted dose curve at least 0.9, where 1 is the maximum;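 further: cells exposed to compound for 16 h before reading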). Summed up:
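Cellular ATP was quantified by CellTiter-Glo luminescence, read after 30 min at room temperature. Beforehand, HCT116 cells (4000/well) received compound 5 h post-seeding, 217-fold diluted from DMSO, then incubated 16 h at 37C.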

Experiment [14] has as its target Cellular tumor antigen p53 (Homo sapiens) (UniProt P04637). Description: TOX21_p53_BLA_p3_ratio: Tox21 HCT-116 p53 Agonism Beta-lactamase Assay, Ratio, Phase 3 (AID 2283596; active means hit-call score of the fitted dose curve at least 0.9, where 1 is the maximum). The gist of the method: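 Cells were seeded at 4000/well, rested 5 h at 37C, then dosed with DMSO compound solutions (217-fold dilution) for 16 h. CCF4-AM substrate was loaded for 2 h at room temperature, and the 460/530 nm emission ratio was fitted for gain of signal versus DMSO.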

Experiment [15] in a line: TOX21_p53_BLA_p4_viability: Viability Assessment in the Tox21 HCT-116 p53 Agonism Beta-lactamase Assay, Phase 4 (AID 2283597; active means hit-call score of the fitted dose curve at least 0.9, where 1 is the maximum;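 further: hits lower the luminescence signal meaning cytotoxicity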). Summed up: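 4000 HCT116 cells per well; 5 h attachment; compounds from DMSO, 217-fold dilution; 16 h at 37C. Then CCF4-AM, 2 h RT, followed by CellTiter-Glo, 30 min RT, luminescence. Decrease = cytotoxicity.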
The target of experiment [16] is Cellular tumor antigen p53 (Homo sapiens) (UniProt P04637). Nature of the experiment: TOX21_p53_BLA_p5_ratio: Tox21 HCT-116 p53 Agonism Beta-lactamase Assay, Ratio, Phase 5 (AID 2283599; active means hit-call score of the fitted dose curve at least 0.9, where 1 is the maximum). The gist of the method: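 Beta-lactamase reporter ratio (blue 460 nm over green 530 nm, 405 nm excitation) after 2 h CCF4-AM loading, in HCT-116 cells exposed 16 h at 37 C to compounds pinned at 217-fold dilution. Increases relative to DMSO baseline scored.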
Chain of Cellular tumor antigen p53 (Homo sapiens) (P04637 whole entry, looked up): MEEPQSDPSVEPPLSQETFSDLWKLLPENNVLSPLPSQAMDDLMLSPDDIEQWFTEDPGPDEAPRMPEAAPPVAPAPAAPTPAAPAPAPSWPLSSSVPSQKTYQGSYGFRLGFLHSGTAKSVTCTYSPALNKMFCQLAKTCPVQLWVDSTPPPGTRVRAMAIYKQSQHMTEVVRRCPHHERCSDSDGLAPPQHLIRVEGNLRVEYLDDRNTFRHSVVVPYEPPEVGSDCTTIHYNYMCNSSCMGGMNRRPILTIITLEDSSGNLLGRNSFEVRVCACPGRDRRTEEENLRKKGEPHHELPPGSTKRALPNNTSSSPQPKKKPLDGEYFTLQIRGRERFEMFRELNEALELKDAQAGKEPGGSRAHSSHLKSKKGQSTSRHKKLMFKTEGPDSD

A short description of experiment [17]: TOX21_p53_BLA_p5_viability: Viability Assessment in the Tox21 HCT-116 p53 Agonism Beta-lactamase Assay, Phase 5 (AID 2283600; active means hit-call score of the fitted dose curve at least 0.9, where 1 is the maximum). Summed up:
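Decreased CellTiter-Glo luminescence denotes lost viability. Exposure: 16 h at 37C, 5% CO2, with compounds from DMSO stocks diluted 217-fold in wells of 4000 cells.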

Experiment [18] has as its target Cellular tumor antigen p53 (Homo sapiens) (UniProt P04637). Description: TOX21_p53_BLA_p4_ratio: Tox21 HCT-116 p53 Agonism Beta-lactamase Assay, Ratio, Phase 4 (AID 2283601; active means hit-call score of the fitted dose curve at least 0.9, where 1 is the maximum). The gist of the method:
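Signal is the blue/green (460nm/530nm) ratio of cleaved versus uncleaved CCF4-AM substrate, read after 2 h substrate loading. Cells were HCT116 carrying the p53-responsive beta-lactamase reporter, dosed 16 h at 37C, 5% CO2; CellTiter-Glo measured in parallel.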

Molecules are shown by their SMILES. Results filed as inconclusive are left out. Activity calls are given as the source filed them. How the source made its calls, unless noted: active means hit-call score of the fitted dose curve at least 0.9, where 1 is the maximum; inactive means score below 0.9.

For the compound `c1cc[n+]2c(c1)-c1cccc[n+]1CC2`, the outcome in experiment [1] is “inactive”; in [2], “inactive”; in experiment [3], “inactive”; with TIMP1, TIMP1 (gene 7076) it was “inactive”; in [4] it was “inactive”; in experiment [5], “inactive”. In addition, the call in experiment [6], in experiment [7], in experiment [8], in experiment [9], in [10] and in experiment [11] was inactive. The outcome in experiment [12], in experiment [13], in experiment [14], in [16], in experiment [17] and in [18] was inactive. For the same compound, the AC50 in experiment [15] is 20 µM (active).
